Growth data for 6 molecules are collected here from PubChem BioAssay (NCI).

Common to all, as to test: NCI-60 one-dose screen, 48 h (100 = growth as untreated, 0 = no growth, -100 = all killed)
The test system of experiment [1] is SR leukemia. The conditions noted are these: 10 µM unless noted.
For experiment [2], the system named is RPMI-8226 leukemia.
The test system of experiment [3] is OVCAR-8 ovarian.
Experiment [4] has as its system OVCAR-5 ovarian.
The test system of experiment [5] is OVCAR-4 ovarian.
Experiment [6] concerns SK-OV-3 ovarian.
The test system of experiment [7] is IGROV1 ovarian.
Experiment [8] deals with OVCAR-3 ovarian.
In experiment [9] the test system is HS 578T breast. The conditions noted are these: 10 µM unless noted.
The subject of experiment [10] is NCI/ADR-RES ovarian. The conditions noted are these: 10 µM unless noted.
The subject of experiment [11] is T-47D breast.
The subject of experiment [12] is BT-549 breast.
The test system of experiment [13] is MDA-MB-435 melanoma.
Experiment [14] concerns SW-620 colon.
Experiment [15] deals with MCF7 breast.
The subject of experiment [16] is HCT-116 colon.
Experiment [17] concerns HCC-2998 colon.
Experiment [18] deals with KM12 colon.

SMILES strings stand for the structures. Where “and” joins values, the source holds several entries; their conditions need not be identical. Equal values may be shown once. About 83,000 compounds went through this panel and 20% of them were active in at least one assay; those are over-represented in the sample as a whole.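 Single-dose data. Exposure time 48 hours. Values below 10 considered active.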 Unmarked numbers belong to inactive results. Calls of active or inactive are those of the source.

Regarding `CCOC(=O)/C(=C\c1ccc(-c2ccccc2)cc1)C(C)=O`, the growth in experiment [1] was 95.9%; in experiment [2] (10 µM unless noted), 105%; in [3] (10 µM unless noted), 113%; in [4] (10 µM unless noted), 96.7%; in experiment [5] (10 µM unless noted), 105%; in experiment [6] (10 µM unless noted), 116%. Besides, the growth is 101% in [7] (10 µM unless noted); 98.2% in experiment [8] (10 µM unless noted); 103% in experiment [9]; 103% in experiment [10]; 105% in [11] (10 µM unless noted); 98.8% in [12] (10 µM unless noted). Besides, the growth in experiment [13] (10 µM unless noted) was 98.9%; in experiment [14] (10 µM unless noted) it was 101%; in experiment [15] (10 µM), 93.3%; in experiment [16] (10 µM unless noted), 103%; in experiment [17] (10 µM unless noted), 95.2%; in experiment [18] (10 µM unless noted) it was 104%.
For `Oc1c(Cl)cc(Cl)c2cccnc12`, the growth was 32.7% and 31.9% in experiment [1]; 50.3% and 50.1% in experiment [2] (10 µM unless noted); 41.2% in experiment [3] (10 µM unless noted); 94.9% in experiment [4] (10 µM unless noted); 50.1% and 45.7% in [5] (10 µM unless noted); 86.5% and 65.8% in experiment [6] (10 µM unless noted). The growth in [7] (10 µM unless noted) is 52.9%; in experiment [8] (10 µM unless noted), 68% and 15.3%; in experiment [9], 72.9% and 52%; in [10] it was 27.4% and 29.3%; in experiment [11] (10 µM unless noted) it was 52.4% and 43.4%; in experiment [12] (10 µM unless noted) it was 53.1% and 40.3%. The growth in [13] (10 µM unless noted) was 63.1% and 54.3%; in experiment [14] (10 µM unless noted), 54.9% and 57.5%; in experiment [15] (10 µM), 50.8% and 29.1%; in experiment [16] (10 µM unless noted), 40.6% and 25.6%; in [17] (10 µM unless noted) it was 74.6% and 69.2%; in [18] (10 µM unless noted), 54.2% and 52.3%.
As for `CC(=O)Nc1cccc2cc(O)ccc12`, the growth in [1] was 108% and 107% and 99.6%; in experiment [2] (10 µM unless noted), 120% and 112% and 106%; in [3] (10 µM unless noted) it was 106% and 100% and 94.3%; in experiment [4] (10 µM unless noted) it was 94.7% and 93.2% and 113%; in experiment [5] (10 µM unless noted), 119% and 109% and 98.8%; in experiment [6] (10 µM unless noted) it was 111% and 115% and 99.8%. Further, the growth in [7] (10 µM unless noted) is 97.2% and 123%; in [8] (10 µM unless noted) it was 111% and 105% and 108%; in experiment [9] it was 132% and 101% and 98.5%; in [10], 104% and 113% and 110%; in experiment [11] (10 µM unless noted) it was 97% and 103%; in experiment [12] (10 µM unless noted), 118% and 145% and 94.5%. Also, the growth is 107% and 117% and 103% in [13] (10 µM unless noted); 104% and 92% and 98.7% in experiment [14] (10 µM unless noted); 99.3% and 99.8% and 91.6% in experiment [15] (10 µM); 85.9% and 103% and 91.2% in experiment [16] (10 µM unless noted); 115% and 108% and 95% in experiment [17] (10 µM unless noted); 110% and 90.7% and 103% in experiment [18] (10 µM unless noted).
On to `Cc1cc(C(C)(CC(C)C)c2ccc(O)c(C)c2)ccc1O`, for which the growth in experiment [1] is 94.6%; in experiment [2] (10 µM unless noted) it was 86.3%; in [3] (10 µM unless noted) it was 91.2%; in experiment [4] (10 µM unless noted), 113%; in [5] (10 µM unless noted), 94.8%; in experiment [6] (10 µM unless noted) it was 97%. Also, the growth in experiment [7] (10 µM unless noted) was 103%; in experiment [8] (10 µM unless noted) it was 106%; in [9], 129%; in experiment [10], 105%; in experiment [11] (10 µM unless noted), 86.8%; in experiment [12] (10 µM unless noted) it was 109%. Moreover, the growth in experiment [13] (10 µM unless noted) was 94.1%; in experiment [14] (10 µM unless noted), 117%; in experiment [15] (10 µM) it was 115%; in [16] (10 µM unless noted) it was 93.9%; in experiment [17] (10 µM unless noted) it was 103%; in experiment [18] (10 µM unless noted), 107%.
With `O=C(Nc1c(Cl)cccc1Cl)Oc1cccc2cccnc12`, the growth was 5.64% [100 µM] (active) in experiment [1]; 45.7% in experiment [2] (10 µM); 2.58% (active) in [2] (100 µM); 27% in experiment [3] (10 µM); 10.2% in experiment [3] (100 µM); 103% in experiment [4] (10 µM). Further, the growth in [4] (100 µM) is 34.1%; in experiment [5] (10 µM), 15.9%; in experiment [5] (100 µM) it was 14.5%; in experiment [6] (10 µM), 65.4%; in experiment [6] (100 µM) it was 18%; in [7] (10 µM), 27%. Moreover, the growth in [7] (100 µM) is 14.4%; in experiment [8] (10 µM) it was 14%; in experiment [8] (100 µM) it was 4.16% (active); in experiment [11] (10 µM), 30.2%; in experiment [11] (100 µM) it was 7.28% (active); in experiment [12] (10 µM) it was 78.5%. Moreover, the growth in experiment [12] (100 µM) is 23.5%; in experiment [13] (10 µM) it was 53.6%; in [13] (100 µM) it was 23.8%; in experiment [14] (10 µM) it was 26.8%; in experiment [14] (100 µM) it was 23.5%; in experiment [15] (10 µM), 3.58% (active). Moreover, the growth is -1.84% (active) in experiment [15] (100 µM); 14.3% in experiment [16] (10 µM); 8.1% (active) in experiment [16] (100 µM); 93.4% in [17] (10 µM); 42.2% in experiment [17] (100 µM); 47% in experiment [18] (10 µM). Moreover, the growth in experiment [18] (100 µM) was 5.56% (active).
On to `O=C(Nc1ccccc1)Oc1c(Cl)c(Cl)c(Cl)c(Cl)c1Cl`, for which the growth in experiment [1] is 98.2% and 99.2%; in [2] (10 µM unless noted) it was 95.2%; in [3] (10 µM unless noted), 105% and 98%; in [4] (10 µM unless noted) it was 95.3% and 87.5%; in experiment [5] (10 µM unless noted), 111% and 91.9%; in experiment [6] (10 µM unless noted), 102% and 90.5%. Moreover, the growth in experiment [7] (10 µM unless noted) is 95.2% and 96.3%; in experiment [8] (10 µM unless noted), 96.9% and 104%; in experiment [9] it was 91.6%; in [10], 103% and 96.6%; in experiment [11] (10 µM unless noted), 102% and 84.5%; in experiment [12] (10 µM unless noted) it was 98.7% and 88.5%. The growth is 109% and 98.8% in [13] (10 µM unless noted); 101% and 102% in experiment [14] (10 µM unless noted); 98.1% and 91.5% in experiment [15] (10 µM); 105% and 101% in experiment [16] (10 µM unless noted); 112% and 108% in experiment [17] (10 µM unless noted); 100% and 97.5% in experiment [18] (10 µM unless noted).
